Screens: PubChem BioAssay, Broad Institute
MITF act = MITF TRPM1 promoter activation in melanoma cells; activation, % at 12.5 µM; SK-MEL-5 TRPM1-promoter luciferase, 24 h; % of positive control, neutral wells = 0; actives 0.75% (n = 300,000);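 active means mean activation of at least 80% with every replicate also reaching 80%; inconclusive means mean reaches 80% but some replicate falls short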;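 further: 0% = neutral control wells and 100% = parthenolide positive control wells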
EWS-Fli inh = blocks EWS/Fli oncoprotein-driven transcription; A673 NR0B1-luciferase reporter, viability-normalised; inhibition, % at 12.6 µM; actives 0.67% (n = 350,000);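 active means mean inhibition of at least 50% after viability correction, with every replicate also passing that limit; inconclusive means mean reaches 50% but only one of two replicates passes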;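 further: firefly luciferase signal divided by Alamar Blue viability fluorescence both relative to DMSO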
esBAF inh = blocks esBAF chromatin remodeling in mouse ES cells | Bmi1-luciferase knock-in reporter, 24 h; 100% = twice the neutral-well signal | reporter increase, % at 12.5 µM | actives 2% (n = 350,000) | AID 602393; in the data active means activation above about 40%; inconclusive means no clear call, values can overlap the other calls;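 further: 0% = median of the plate's neutral control wells and 100% = double that signal; a rise in the Bmi1 reporter signal indicates esBAF inhibition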
TRPM1 prom inh = inhibitors of MITF-driven TRPM1 promoter in melanoma cells; SK-MEL-5 TRPM1 promoter luciferase, 24 h; inhibition, % at 12.5 µM; actives 0.83% (n = 330,000); AID 488899;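 active means mean inhibition across replicates of 60% or more, whatever share of single replicates reaches that level; inconclusive means some that reach 60%, reason not given; inactive means mean inhibition across replicates below 60%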
Wnt act = activates Wnt/beta-catenin signaling in a reporter cell assay; AID 743398; activation, % at 9.35 µM; actives 1.2% (n = 300,000); activator, plate reader; in the data active means activation above about 30%, passing the limit was not always enough; inconclusive means no clear call, values can overlap the other calls;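 further: 0% = neutral control wells and 100% = positive control wells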
PAX8 inh HTS = lowers PAX8-driven luciferase in RMG-I cells. RMG-I TPO-luciferase reporter, SteadyGlo, 24 h. inhibition, % at 12.6 µM. AID 652154. actives 1.2% (n = 360,000);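 active means mean replicate inhibition at least 60% with every replicate also reaching 60%; inconclusive means only one of the two criteria is met; inactive means mean below 60% and not all replicates reaching 60%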;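 further: luciferase light reporting Pax8 driven TPO promoter activity; plate controls were median of neutral control wells for no effect and mitoxantrone controls for full effect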
* = called active by the depositor. Most compounds without a hit are left out; they make up all but 4% or so of the library.

`CCCCc1ccc(-c2ccc(Br)cc2)nc1` gave MITF act 42.8, EWS-Fli inh 30.8, esBAF inh -4.1, TRPM1 prom inh -35.0 and Wnt act 23.6.
O=[N+]([O-])c1ccc(N/N=C/c2ccccc2)c(F)c1 was read as MITF act 87.3*, EWS-Fli inh -51.0, TRPM1 prom inh -89.1, Wnt act 33.9* and PAX8 inh HTS -124.8.
Screening O=C(O)CCC(=O)N1CCN(S(=O)(=O)c2ccc3ccccc3c2)CC1 returned MITF act 7.6, EWS-Fli inh 4.6, esBAF inh -2.9, TRPM1 prom inh -5.1, Wnt act 0.5 and PAX8 inh HTS -228.8.
`Fc1cccc(F)c1/C=C/c1ccc2ccccc2n1` gave MITF act -5.8, TRPM1 prom inh 8.2 and PAX8 inh HTS -43.9.
Cc1ccc(Nc2nnc(SCC(=O)NCC3CCCO3)s2)cc1C (stereo unspecified) was read as MITF act 37.7, EWS-Fli inh -49.7, esBAF inh 46.9*, TRPM1 prom inh -34.0, Wnt act 9.2 and PAX8 inh HTS -72.3.
For O=C(O)CCn1c2ccccc2c2nc3ccccc3nc21 the results were EWS-Fli inh 4.3, esBAF inh 49.9*, TRPM1 prom inh -25.2, Wnt act 1.9 and PAX8 inh HTS 24.9.
Screening Nc1nc(Nc2ccccc2F)nc(N2CCCC2)c1[N+](=O)[O-] returned MITF act 87.8*, EWS-Fli inh -19.8, esBAF inh 69.9*, TRPM1 prom inh -82.3, Wnt act 26.9 and PAX8 inh HTS -40.3.
Cn1cccc1C(=O)Nc1ccc(N2CCOCC2)cc1 was read as MITF act 33.0, EWS-Fli inh -16.6, esBAF inh -21.7, TRPM1 prom inh -29.2, Wnt act 38.5* and PAX8 inh HTS -70.4.
For CN1[C@@H]2Cn3c(ccc(/C=C/c4ccccc4)c3=O)[C@H]1[C@@H](C(=O)NC1CCC1)[C@@H]2CO the results were EWS-Fli inh 2.3 and esBAF inh -2.6.
`CCC(=O)Nc1ccc2c(c1)C(=O)N(C)[C@H]1CC[C@H](CC(=O)NCCN3CCCCC3)O[C@@H]1CO2` gave EWS-Fli inh 4.2, esBAF inh -2.2 and PAX8 inh HTS 10.0.
`Cc1cccn2c(Nc3ccccc3)c(-c3ccccn3)nc12` gave MITF act -21.7, EWS-Fli inh 19.6, esBAF inh -6.0, TRPM1 prom inh 21.7, Wnt act 4.5 and PAX8 inh HTS 15.3.
Screening CC(C)(C)C(=O)OCc1nc(-c2ccc(Cl)cc2)cs1 returned MITF act 76.5, EWS-Fli inh -31.9, esBAF inh 64.6*, TRPM1 prom inh -72.3, Wnt act -4.6 and PAX8 inh HTS -191.7.
Screening Cc1ccn2c(c1)nc(=S)n2C(=O)c1ccccc1 returned MITF act -40.5, EWS-Fli inh 70.7*, TRPM1 prom inh 41.4, Wnt act -6.1 and PAX8 inh HTS -6.1.
COc1ccccc1-c1ccc([C@H]2[C@@H](CO)N(C(=O)NC3CCCCC3)[C@H]2C#N)cc1 was read as EWS-Fli inh -76.5, esBAF inh 59.4* and PAX8 inh HTS -63.8.
`COc1ccc(C2Nc3ccccc3C(=O)N2c2ccc(C)cc2)cc1Cn1cc([N+](=O)[O-])cn1` (stereo unspecified) gave MITF act 91.2*, EWS-Fli inh -34.2, esBAF inh 39.2, TRPM1 prom inh -86.3 and Wnt act 7.2.
`CN1C(=O)c2cc(NC(=O)c3cccc(F)c3)ccc2OC[C@@H]2O[C@@H](CC(=O)Nc3ccccc3)CC[C@H]21` gave EWS-Fli inh 2.6, esBAF inh 2.1 and PAX8 inh HTS 15.1.
COc1ccc(-c2cc([C@H]3[C@H]4C=CC[C@@H](C)[C@@H]4C(=O)N3Cc3ccccc3)ccc2F)cc1OC was read as MITF act 52.7, EWS-Fli inh -2.3, esBAF inh 48.2*, TRPM1 prom inh -50.6, Wnt act 12.3 and PAX8 inh HTS -84.6.
For CC1CCN(S(=O)(=O)CCNC(=O)c2ccccc2)CC1 the results were MITF act -4.5, EWS-Fli inh 0.8, esBAF inh 3.4, TRPM1 prom inh 4.0, Wnt act -4.5 and PAX8 inh HTS -8.6.
